SW480 rerep – DNA re-replication induction in SW480 cells. Potency, µM (highest dose often 46.1 µM), without a hit: at the top dose re-replication activation, actives largely listed as activators. SW480 DNA re-replication, Hoechst DNA content imaging, 48 h. 1.8% of 340,000 active; also: % of control where 0% means no effect; nearly all actives have a fitted effect of over 55% in size
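Cells (250 per well) received 23 nL compound or DMSO by pin tool and were kept 48 hr at 37 C, 5% CO2. Nuclei were then stained with Hoechst for 40 min and scanned for DNA content.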
MCF10A rereplic – induces DNA re-replication in MCF 10a normal breast cells | MCF 10A DNA re-replication, Hoechst nuclear intensity, 48 h | Potency, µM (doses to about 46.1 µM), for inactives: at the highest dose activity, positive = re-replication, actives largely listed as activators | 2.9% of 350,000 active; also: % of control where 0% means no effect; nearly all actives have a fitted effect of over 50% in size
KB-3-1 tox – KB-3-1 parental cell cytotoxicity; Potency, µM (titrated, usually from 46.1 µM), most hits filed as cytotoxic; 1.4% of 400,000 active; KB-3-1 viability, CellTiter-Glo ATP luminescence, 72 h; also: % is scaled to controls: 0 for no effect and ±100 for the full control effect; nearly all actives have a fitted effect of over 60% in size
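Cytotoxicity in the drug-sensitive parental line KB-3-1 was scored as loss of CellTiter-Glo luminescence following 72 h incubation with compound. Values come from curve fitting of normalized concentration-response data.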
KB-V1 MDR tox – KB-V1 MDR subline cytotoxicity. 3.4% of 400,000 active. Potency, µM (doses to about 46.1 µM), usual class: cytotoxic. AID 1347076. KB-V1 MDR cells viability, CellTiter-Glo, 72 h; also: % is scaled to controls: 0 for no effect and ±100 for the full control effect; nearly all actives have a fitted effect of over 60% in size
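Cytotoxicity toward P-gp-expressing KB-V1 cells was determined as loss of CellTiter-Glo luminescence after 72 h at 37 degrees C. Compounds were tested in quantitative HTS format across a concentration range, with curves fitted to normalized data.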
PINK1 expr mod – modulators of PINK1 expression. Potency, µM (series often up to 76.6 µM), without a hit: at the top dose activation (PINK1 increase), usual class: activators. AID 624263. PINK1 immunofluorescence, high-content cytometry, 24 h. 0.2% of 410,000 active; active = well fitted activation curve with a large enough effect; inconclusive = small, poorly fitted or top-dose-only effect; cell line not stated here; also: % of control where 0% means no effect; nearly all actives have a fitted effect of over 65% in size
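Cells are seeded, rested 12 hours, then given compound at five concentrations or DMSO for 24 hours. After fixation, blocking and antibody staining, PINK1 amount and mitochondrial localization are scored; CCCP serves as control.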
The depositor's hits bear a star; i = inactive; ? = inconclusive; · = no result shown; ! = not active in a repeat; [ ] = another dose, or the depositor's remark. Hits are enriched below; roughly 6.7% of the tested compounds scored in any of these assays. Unless noted, calls follow the shape of the dose curve; as a rule, active = well fitted curve in the direction sought with a large enough effect; inconclusive = small, poorly fitted or top-dose-only effect, or another doubt; inactive = no such curve, though single readings can be large; an effect the other way counts as inactive or inconclusive. Potency is read from the fitted curve at half-maximal effect.

SMILES | SW480 rerep | MCF10A rereplic | KB-3-1 tox | KB-V1 MDR tox | PINK1 expr mod
COc1ccc(S(=O)(=O)N(C)C[C@H]2Oc3c(cccc3N(C)C)C(=O)N([C@H](C)CO)C[C@@H]2C)cc1 | -0.9% | 3.2% | i | i | 2.2%
Cc1cc(Nc2ccc(C)c(C)c2)n2cnnc2n1 | · | · | · | · | 0.5%
CC1CCN(c2ccc([N+](=O)[O-])cc2C(=O)O)CC1 | -7.8% | -0.9% | i | i | -2.6%
CCOC(=O)C(CC)(CC)C(=O)/C=C/c1cccc(Br)c1 | ? | 18.4µM* | ? | ? | -1.7%
Cc1cc(Cl)ccc1OCC(=O)Nc1ccncc1 | -21.8% | 16.4µM* | i | ? | 0.2%
C=CCn1c(SCC(=O)NC)nc2sc3c(c2c1=O)CCC3 | -3.1% | 23.2% | i | 2.06µM* | 0.9%
O=C1CN(C(=O)c2cccc(Br)c2)c2ccccc2N1 | ? | 23.1µM* | 5.8µM* | 10.3µM* | 9.5%
COc1ccccc1N=CC=C1OC(C)(C)C(C)(C)O1 | ? | 20.6µM* | i | i | 2.8%
CCOCc1c(C(=O)NC2=Nc3ccccc3NC(CC)=C2C(=O)OCC)oc2ccccc12 | 20.6µM* | 10.3µM* | ? | ? | 0.5%
Cc1nc2ccccc2c(=O)n1NC(=O)COc1ccccc1 | -3.8% | ? | i | i | 8.9%[38.3 µM]
O=S(=O)(c1ccc2c(c1)OCCO2)N1CCN(c2ncnc3sccc23)CC1 | ? | 9.2% | ? | i | -4.0%
CCOc1ccc(CNC(=O)c2cnc(SC)nc2C)cc1 | · | · | i | i | -0.1%
Oc1ccccc1C=NNC(=S)NC1CC2C=CC1C2 (stereo not drawn) | · | · | ? | ? | 22.8%
C=CCn1c(SCc2nc3ccccc3[nH]2)nnc1-c1ccccn1 | 6.7% | 4.3% | i | i | 3.5%
COc1ccc(Cl)cc1S(=O)(=O)N1CCN(C(=O)c2cc(OC)c(OC)c(OC)c2)CC1 | -0.4% | 2.4% | i | i | 0.9%
CCOC(=O)c1sc(NC(=O)CSc2nnc(C)s2)c(C(=O)OCC)c1C | -12.7% | 3.1% | i | 1.64µM* | 0.8%
COc1cc(-c2cnc3c(NC(C)=O)cc(-c4ccccc4CN(C)C)cn23)cc(OC)c1OC | · | · | ? | i | 19.4%
COc1cccc(-c2nc(NCc3cccnc3)c3ccccc3n2)c1 | · | · | · | · | -0.7%
CC(=O)N1N=C(c2ccc(Cl)cc2)CC1c1ccco1 (stereo not drawn) | -4.2% | 6.0% | i | i | -2.8%
O=C1CC(N2C(=O)/C(=C/C=C/c3ccccc3)SC2=S)C(=O)N1c1ccccc1 (stereo not drawn) | -39.7% | 4.61µM* | i | i | 5.0%
CCOc1ccccc1NC(=O)c1cc(C(=O)c2cc(Br)ccc2O)coc1=N | ? | 7.31µM* | ? | ? | ?
CCOC(=O)c1ccc(N2C(=O)c3n[nH]c(-c4cccs4)c3C2c2ccc(OC)cc2OC)cc1 (stereo not drawn) | · | · | ? | 25.9µM* | 2.6%
COc1ccc(-c2cc(C(=O)NC(C)c3ccccn3)c3ccccc3n2)cc1OC (stereo not drawn) | 292.3% | ? | i | ? | 0.1%
CC(=O)c1ccc(NC(=O)c2ccc(-c3ccc(Cl)cc3)o2)cc1 | · | · | ? | i | 1.2%
COc1ccc(CNCCC(c2ccc(C)cc2)c2ccco2)cc1 (stereo not drawn) | · | · | · | · | 23.8%
SMILES | SW480 rerep | MCF10A rereplic | KB-3-1 tox | KB-V1 MDR tox | PINK1 expr mod
CCCc1cc(=O)[nH]c(SCC(=O)NC(=O)NC2CCCC2)n1 | -3.4% | -0.8% | ? | 4.11µM* | -0.4%
CSc1ccc2cc(CNCc3ccccc3F)c(N3CCCC(CO)C3)nc2c1 (stereo not drawn) | · | · | · | · | -0.2%
COc1ccc([C@H]2CN(c3ccc(OC)cc3)C(=O)[C@@H]2CC(=O)Nc2ccc(Br)cc2)cc1 | · | · | ? | 16.4µM* | 0.1%
Cc1ccc(CNC(=O)C(=O)NCC2CCCN2S(=O)(=O)c2cccs2)cc1 (stereo not drawn) | -1.4% | 6.4% | i | 9.2µM* | -0.4%
CC1C/C(=C/c2ccccn2)C(=O)/C(=C/c2ccccn2)C1 (stereo not drawn) | 0.291µM* | 2.31µM* | ? | i | 8.4%
COc1cc(-c2noc(C)c2-c2ccc(N(C)C)nc2)cc(OC)c1OC | 0.291µM* | ? | 0.0065µM* | 0.206µM* | 5.6%
CCCOc1ccc2c(CC)cc(=O)oc2c1C | 8.0% | 10.1% | i | 13µM* | -1.6%
COC(=O)c1cc(=O)n(Cc2ccc(OC)c(OC)c2)c(=Nc2ccc(F)cc2)s1 | 1.6% | ? | 20.6µM* | ? | 0.0%
CCc1c(C(=O)Nc2cc(C)ccc2OC)[nH]c(C)c1C(C)=O | -19.7% | ? | i | i | 9.7%
COc1ccc(/C=C/c2nc(-c3ccccc3O)n(-c3ccccc3)n2)cc1 | ? | 6.8% | i | 16.4µM* | 8.8%
Cc1ccccc1Cn1c(=O)n(CCCCCC(=O)NCc2ccc3c(c2)OCO3)c(=O)c2sccc21 | · | · | · | · | -0.7%
CCOc1ccc(-n2c(=O)c3c(C)c(C)sc3n(Cc3cc(=O)n4cc(Cl)ccc4n3)c2=O)cc1 | · | · | i | i | 1.0%
CS(=O)(=O)N(CC(=O)NCCc1ccccc1)c1cccc([N+](=O)[O-])c1 | -33.9% | 0.651µM* | i | i | 1.5%
COc1ccccc1-c1cnc(C(O)c2ccc(C)cc2C)[nH]1 (stereo not drawn) | · | · | i | ? | -1.1%
COc1ccc(NC(=S)N(CCCN2CCCC2)Cc2cccn2Cc2ccc(Cl)cc2)cc1Cl | 23.1µM* | 20.6µM* | i | 18.4µM* | -2.1%
Cc1ccc(CNC(=O)C2CCCN2C(=O)Nc2ccccc2)cc1 (stereo not drawn) | -1.3% | 0.651µM* | i | i | 0.1%
Cc1ccc(C(=O)N/C(=C\c2ccc(-c3ccc(Cl)cc3)o2)C(=O)NCCCN(C)C)cc1 | 18.4µM* | ? | ? | i | -4.5%
Cc1cc2c3c(c1)C(C)CC(C)(C)N3C(=O)C2=O (stereo not drawn) | 9.5% | 2.8% | i | i | 6.4%
CC(=O)OCC1OC(Oc2cc(OC(C)=O)c3c(=O)cc(-c4ccc(OC(C)=O)cc4)oc3c2)[C@@H](OC(C)=O)C(OC(C)=O)C1OC(C)=O (stereo partly drawn) | · | · | · | · | 3.8%
CCC(=O)Nc1sc(Cc2ccc3c(c2)OCO3)c(C)c1C(N)=O | ? | ? | i | i | 3.8%
CC1CCN(c2nc(/C=C/c3ccccc3)nc3ccccc23)CC1 | 0.9% | 20.6µM* | i | ? | ?
CC(=O)N1CCC2(CC1)CCN(c1ccc(-c3ccccc3)cc1)CC2 | · | · | · | · | 0.7%
COc1cc(NC(=O)c2ccc(-c3c(C)noc3C)c3ccoc23)cc(OC)c1OC | · | · | ? | 5.8µM* | 13.6%
CCOC(=O)[C@H]1[C@H]2COc3ccc(OC)cc3[C@@H]2N2C(=O)CN(Cc3ccc(OC)cc3)C(=O)[C@@]12C | 2.4% | 3.4% | i | ? | -0.2%
CCOC(=O)Cc1c(C)nc2c(-c3ccc(Cl)cc3)c(C)nn2c1C | ? | 23.1µM* | i | ? | 2.0%
